Values without a mark were called inactive. Calls of active or inactive are those of the source. The rule behind the calls is not given here.
Assay: C difficile toxins, biochemical counterscreen, UDPG substrate absence, confirmatory dose response (AID 720650)
Conditions: series mostly up to 19.5 µM

Compound | AC50
COCC(=O)N1CC[C@@H]2[C@H]1c1cc(-c3ccccc3)ccc1N(C)[C@H]2CO | 6.54 µM (active)
CNC(=O)C1CCN(S(=O)(=O)c2c(C)noc2/C=C/c2ccccc2F)CC1 | inactive
Cc1ccc2ccc[n+](Cc3ccccc3)c2c1 | inactive
CN1c2ccc(-c3ccccc3)cc2[C@@H]2[C@@H](CCN2C(=O)CN2CCOCC2)[C@@H]1CO | 7.03 µM (active)
O=c1c(OC2OC(CO)C(O)C(O)C2O)c(-c2ccc(O)c(O)c2)oc2cc(O)cc(O)c12 (centres undefined) | inactive
CCNC(=O)C[C@H]1CC[C@@H]2[C@H](COc3ccc(NC(C)=O)cc3C(=O)N2C)O1 | inactive
O=C(NNc1nc2c(F)cc(F)cc2s1)C1COc2ccccc2O1 (centres undefined) | 0.699 µM (active)
COc1ccc(/C=C2\CCCCC2=O)cc1 | inactive
C/C(=N\NC(N)=S)c1ccc2c(c1)OCCO2 | inactive
CCOC(=O)c1sc2nc(OCCN3CCOCC3)cc(C)c2c1N | inactive
COc1cccc(-n2c(SCC(=O)N3CCOCC3)nnc2-c2c[nH]c3ccccc23)c1 | inactive
COc1ccc(NC(=O)c2cc(C)nc3ccccc23)c(OC)c1 | inactive
COc1ccc(C(CNC(=O)c2oc3ccc(OC)cc3c2C)N2CCCC2)cc1 (centres undefined) | > 39 µM
COc1ccccc1CNC(=O)CNC(=O)N1CC(=O)Nc2ccccc21 | inactive
O=c1c([N+](=O)[O-])cccn1Cc1ccc(F)cc1Cl | inactive
Cc1cc(C)cc(N=C2NC(=O)CS2)c1 | inactive
Cc1cc(C(=O)CSc2nc(N)cc(=O)[nH]2)c(C)n1CC1CCCO1 (centres undefined) | inactive
COc1ccc(/C=C\c2onc(C)c2S(=O)(=O)N2CCC(C(=O)NCc3ccco3)CC2)cc1 | inactive
CC(OC(=O)[C@@H](NC(=O)OCc1ccccc1)C(C)C)C(=O)Nc1ccc(N2CCOCC2)cc1 (some centres undefined) | inactive
CC(=O)Nc1cc(-c2ccc(F)cc2)[nH]n1 | 2.6 µM (active)

Compound | AC50
CN1C(=O)c2cc(NC(=O)c3cccc(F)c3)ccc2OC[C@@H]2O[C@@H](CC(=O)NCC3CCCCC3)CC[C@H]21 | inactive
Cc1c(C(=O)c2ccccc2)c2ccccn2c1CCc1ccccn1 | inactive
CCCNC(=O)N1CC[C@@H]2[C@@H](CO)N(C)c3ccc(-c4ccc(F)cc4)cc3[C@@H]21 | 4.27 µM (active)
CC(=O)c1ccc(NC(=O)CNCC(c2ccccc2)N(C)C)cc1 (centres undefined) | inactive
Cc1cc(N2CCCC2=O)cc(C)c1S(=O)(=O)Nc1c(C)nn(C)c1C | inactive
Cc1ccc(C)c2nc(Cl)c(C3NC(=O)c4ccccc4N3)cc12 (centres undefined) | inactive
CCOc1ccc(S(=O)(=O)NCc2ccccc2Cl)cc1C(N)=O | > 39 µM
CC(=O)N1CC[C@@H]2[C@@H](CO)Nc3ccc(-c4ccccc4)cc3[C@@H]21 | 11.5 µM (active)
Cc1ccc(C(=O)Nc2ccc(O)cc2C(=O)O)cc1C | > 39 µM
COc1ccc(/C=C/c2nc3ccccc3n2C)cc1 | > 39 µM
COc1ccc(C2=NS(=O)(=O)N(C)C(C(=O)NCc3ccc4c(c3)OCO4)=C2)cc1 | inactive
Oc1ccc(CCNc2ncnc3ccc(Cl)cc23)cc1 | 19.5 µM (active)
CCOC(=O)c1c(C)[nH]c(C)c1C(=O)COC(=O)/C=C/c1ccco1 | > 39 µM
Cc1ccc2sc(NNC(=O)C3COc4ccccc4O3)nc2c1C (centres undefined) | 0.238 µM (active)
Cc1nc2[nH]c(=S)[nH]c2c(=O)[nH]1 | > 39 µM
CCCCn1c(CN2CCN(C(=O)c3ccco3)CC2)nc2c1c(=O)n(C)c(=O)n2C | inactive
Cc1cccc(OCCC(=O)NCC(=O)Nc2cccc(C)c2C)c1 | 16.4 µM (active)
O=C(NNc1ccc(-c2csnn2)cc1)c1cc(Cl)cc(Cl)c1 | < 0.16 µM (active)
O=c1[nH]c(/C=C\c2ccc(O)cc2)nc(O)c1[N+](=O)[O-] | 12.2 µM (active)
